# Reference: ChEMBL document CHEMBL3988442, “University of Dundee, Small-Polar-MMV Screening Library” (2021)
# The campaign covered roughly 66,000 compounds. About 960 (1.5%) showed an effect of 50% or more. Shown is part of a subset that was picked to be rich in strong results.
# System: Trypanosoma brucei
# Test: Trypanosoma brucei 72 hour study
# Format: functional, organism-based
# Parameters: scale not given: in the data most compounds retested in dose-response had high values
structure (smiles),measurement,setting,value
CC(C)(C)n1ncc(NCCc2ccccc2C(F)(F)F)c(Cl)c1=O,Percent Effect,"30 µM, 30.03 µM",-22.16%
COC(C)(C)C(=O)N1CCC(c2cc(CN(C)C)n(C)n2)CC1.Cl,Percent Effect,"30.3 µM, […]",-10.49%
Cc1ccc(CN2Cc3c(cnn3C)C(COCC3CC3)C2)s1 (centres undefined),Percent Effect,"30 µM, 30.03 µM",38.62%
CC(C)=CCN1C(=O)[C@H]2CC[C@@H]1CN(C(=O)CCc1nc(Cl)n[nH]1)C2,Percent Effect,"30 µM, 30.03 µM",-4.584%
COC(=O)CN1CC2(CCNCC2)COc2ccccc2S1(=O)=O.O=C(O)C(F)(F)F,Percent Effect,"30 µM, 30.03 µM",-19.66%
Br.CCOc1ccc(Br)cc1C1CCCN1 (centres undefined),Percent Effect,"30 µM, 30.03 µM",-44.26%
CC(C)OCCCN(CC(=O)N1CCNCC1)C(=O)c1ccc(F)cc1.O=C(O)C(F)(F)F,Percent Effect,"30 µM, 30.03 µM",-6.979%
CC(C)Nc1nc(N2CCOCC2)nc2c1CN(Cc1ccoc1)CC2,Percent Effect,"30 µM, 30.03 µM",8.067%
Cc1nc(CN2CCc3nc(N4CCCC4)nc(NC(C)C)c3C2)cs1,Percent Effect,"30 µM, 30.03 µM",98.38%
Cc1nc(CN2CCc3nc(NC(C)C)nc(C)c3C2)cs1,Percent Effect,"30 µM, 30.03 µM",1.176%
CN(CCOc1ccc(Cl)cc1)Cc1ccc(S(=O)(=O)N(C)C)o1,Percent Effect,"30 µM, 30.03 µM",-22.42%
Cn1nc(-c2ccc(Cl)cc2)c(Br)c1C(=O)O,Percent Effect,"30 µM, 30.03 µM",-21.18%
Cc1cccc(CN2C(=O)CCC23CCN(C(=O)N2CCCC2)CC3)n1.O=C(O)C(F)(F)F,Percent Effect,"30.3 µM, […]",-18.36%
Cc1cc(NCc2ccc(CO)cc2)n2nc(C)cc2n1,Percent Effect,"30 µM, 30.03 µM",21.61%
Cc1cc(NCc2ccc(O)cc2)n2nc(C)cc2n1,Percent Effect,"30 µM, 30.03 µM",9.404%
Cc1cc(NCc2cccnc2)n2nc(C)cc2n1,Percent Effect,"30 µM, 30.03 µM",51.67%
COCCN1CCc2ncnc(-c3ccccc3)c2CC1.O=C(O)C(F)(F)F,Percent Effect,"30.3 µM, […]",-87.22%
NC(=O)c1cccc(OCC(=O)NS(=O)(=O)c2ccc3c(c2)CCC3)c1,Percent Effect,"30.3 µM, […]",-4.37%
CN(Cc1ccco1)C(=O)Nc1cccnc1N1CCCC1,Percent Effect,"30.3 µM, […]",18.63%
CCc1ncc(CN(C)C(=O)Nc2cccnc2N2CCCC2)s1,Percent Effect,"30 µM, 30.03 µM",50.09%
CN(Cc1ccsc1)C(=O)Nc1cccnc1N1CCCC1,Percent Effect,"30 µM, 30.03 µM",-52.54%
O=C(O)C(F)(F)F.O=C(c1cc[nH]n1)N1CCC2(CC1)CC(Oc1cccnc1)CO2 (centres undefined),Percent Effect,"30 µM, 30.03 µM",-3.949%
COc1ccc(Cl)cc1NCC(=O)NCc1cccnc1OC,Percent Effect,"30.3 µM, […]",74.82%
same,Percent Effect,"10 mM, 10 mM as filed; unlikely as a test dose",-40.14%
COc1cc(CNC(=O)CNc2cc(Cl)ccc2OC)ccn1,Percent Effect,"30 µM, 30.03 µM",-27.18%
COc1ccc(Cl)cc1NCC(=O)NCCNc1ncccn1,Percent Effect,"30.3 µM, […]",-3.8%
same,Percent Effect,"10 mM, 10 mM as filed; unlikely as a test dose",-45.51%
CS(=O)(=O)NCc1nnc2n1CCN(Cc1cccs1)CC2.O=C(O)C(F)(F)F,Percent Effect,"30.3 µM, […]",-150.1%
Cc1ccc(N2CCC3(CC2)COCCN(c2nccs2)C3)nn1.O=C(O)C(F)(F)F.O=C(O)C(F)(F)F,Percent Effect,"30 µM, 30.03 µM",-12.93%
O=C(O)C(F)(F)F.O=C(c1ccccn1)N1CCC2(CC1)COC(COCC1CC1)C2 (centres undefined),Percent Effect,"30 µM, 30.03 µM",39.74%
Cc1ccc(C(=O)N2CCC3(CC2)COC(COc2cccnc2)C3)o1.O=C(O)C(F)(F)F (centres undefined),Percent Effect,"30 µM, 30.03 µM",51.84%
Cc1ccc(C(=O)N2CCC3(CC2)COC(COc2ccccn2)C3)o1.O=C(O)C(F)(F)F (centres undefined),Percent Effect,"30.3 µM, […]",15.32%
CCOCC1CC2(CCN(C(=O)c3ccccn3)CC2)CO1.O=C(O)C(F)(F)F (centres undefined),Percent Effect,"30.3 µM, […]",13.92%
CCS(=O)(=O)N1CCC2(CC1)COC(COc1cccnc1)C2.O=C(O)C(F)(F)F (centres undefined),Percent Effect,"30.3 µM, […]",1.349%
O=C(c1ccccn1)N1CCC2(CC1)COC(COc1cccnc1)C2 (centres undefined),Percent Effect,"30 µM, 30.03 µM",52.19%
O=C(O)C(F)(F)F.O=C([C@H]1CCCO1)N1CCCC2(COCCN(c3ccccc3)C2)C1 (some centres undefined),Percent Effect,"30.3 µM, […]",-14.49%
c1ccc(C(CC2CN(Cc3c[nH]cn3)CCO2)c2ccccc2)cc1 (centres undefined),Percent Effect,"30.3 µM, […]",18.17%
CC(=O)N1C[C@@H](c2ccsc2)[C@@H]2CN(Cc3ccccc3C)CC[C@@H]21,Percent Effect,"30.3 µM, […]",-10.13%
CC(=O)N1CCCn2nc(CNC(=O)N3CCCCC3)cc2C1,Percent Effect,"30 µM, 30.03 µM",-45.6%
CC(=O)N1CCCn2nc(CNS(=O)(=O)N3CCCCCC3)cc2C1,Percent Effect,"30 µM, 30.03 µM",-5.109%
COC(=O)NCc1cc2n(n1)CCCN(C(C)=O)C2,Percent Effect,"30 µM, 30.03 µM",54.27%
O=C(c1cccs1)N1CCC2(C1)c1ccccc1S(=O)(=O)N2CC1CC1 (centres undefined),Percent Effect,"30 µM, 30.03 µM",16.77%
Cc1ccc(CC(NC(=O)CN(C)C2CC2)c2ccccn2)cc1 (centres undefined),Percent Effect,"30 µM, 30.03 µM",99.62%
CCCC(=O)NC(Cc1ccc(C)cc1)c1ccccn1 (centres undefined),Percent Effect,"30 µM, 30.03 µM",-30.99%
CSCC(=O)NC(Cc1ccc(C)cc1)c1ccccn1 (centres undefined),Percent Effect,"30 µM, 30.03 µM",-45.46%
O=C(O)C(F)(F)F.c1csc(CN2C[C@H](OCC3CC3)[C@H]3COC[C@H]32)n1,Percent Effect,"30.3 µM, […]",-56.8%
Cc1cc(C)n(C2CN(CC(O)c3cc(F)ccc3F)C2)n1 (centres undefined),Percent Effect,"30.3 µM, […]",7.425%
same,Percent Effect,"10 mM, 10 mM as filed; unlikely as a test dose",-39.98%
CCN1C(=O)CCC12CCCN(Cc1ccc(F)cc1)CC2.O=C(O)C(F)(F)F (centres undefined),Percent Effect,"30.3 µM, […]",-27.1%
C[C@@H]1CN(C(=O)NC2CC2)C[C@]12CCN(c1ccsc1)C2=O,Percent Effect,"30 µM, 30.03 µM",50.13%
C[C@H]1CN(C(=O)N(C)C)C[C@@]12CCN(c1ccsc1)C2=O,Percent Effect,"30.3 µM, […]",-235.1%
C[C@@H]1CN(C(=O)c2ccsc2)C[C@]12CCN(c1ccsc1)C2=O,Percent Effect,"30 µM, 30.03 µM",49.54%
Cc1ccnn1CCC(=O)N1CCCC1c1cc2cccnc2[nH]1.Cl (centres undefined),Percent Effect,"30.3 µM, […]",-12.68%
Cc1cccc(CN2C[C@@H]3COC[C@]3(CNC(=O)c3ccno3)C2)n1.O=C(O)C(F)(F)F.O=C(O)C(F)(F)F,Percent Effect,"30 µM, 30.03 µM",26.49%
Cc1nc(N2CCCCC2)ncc1-c1cc(O)nc(N2CCCCC2)n1,Percent Effect,"30.3 µM, […]",-25.73%
Cc1nc(N2CCCC2)ncc1-c1cc(O)nc(N2CCCCC2)n1,Percent Effect,"30.3 µM, […]",-25.67%
Cc1nc(N2CCCC2)ncc1-c1cc(O)nc(N2CCCC2)n1,Percent Effect,"30 µM, 30.03 µM",64.4%
CCOCC1CN(C(=O)c2cnccn2)Cc2cnn(CC3CC3)c21.O=C(O)C(F)(F)F (centres undefined),Percent Effect,"30 µM, 30.03 µM",61.22%
CCOCC1CN(S(=O)(=O)N(C)C)Cc2cnn(C)c21.O=C(O)C(F)(F)F (centres undefined),Percent Effect,"30 µM, 30.03 µM",56.34%
CCOCC1CN(S(=O)(=O)N(C)C)Cc2cnn(CC)c21.O=C(O)C(F)(F)F (centres undefined),Percent Effect,"30 µM, 30.03 µM",-21.09%
CCOCC1CN(S(=O)(=O)N(C)C)Cc2cnn(CC3CC3)c21.O=C(O)C(F)(F)F (centres undefined),Percent Effect,"30 µM, 30.03 µM",-18.48%
CCOCC1CN(C(=O)c2cscn2)Cc2cnn(CC3CC3)c21 (centres undefined),Percent Effect,"30 µM, 30.03 µM",-19.67%
CCOCC1CN(C(=O)c2cccn2C)Cc2cnn(CC3CC3)c21.O=C(O)C(F)(F)F (centres undefined),Percent Effect,"30 µM, 30.03 µM",19.58%
O=C(CC1CC1)N1CCN(Cc2cccnc2)c2ncccc2C1.O=C(O)C(F)(F)F.O=C(O)C(F)(F)F,Percent Effect,"30.3 µM, […]",-18.28%
C1CCC(CN2Cc3nnn(CC4CC4)c3C(COCC3CC3)C2)C1.O=C(O)C(F)(F)F (centres undefined),Percent Effect,"30.3 µM, […]",-7.314%
CCCS(=O)(=O)N1C[C@H]2C[C@H](C(=O)N3CCN(C)CC3)[C@@H](C1)O2.O=C(O)C(F)(F)F,Percent Effect,"30.3 µM, […]",2.556%
Cn1ccc(C(=O)NC2CCC23CCN(Cc2cnn(C)c2)CC3)c1.O=C(O)C(F)(F)F (centres undefined),Percent Effect,"30 µM, 30.03 µM",-26.08%
O=C(Nc1cccnc1)N(Cc1ccccc1)C1CC1,Percent Effect,"30 µM, 30.03 µM",60.16%
O=C(c1cccnc1)N(Cc1ccncc1)C1CC1,Percent Effect,"30 µM, 30.03 µM",-21.55%
CC(C)CN(C(=O)Nc1cccnc1)C1CC1,Percent Effect,"30 µM, 30.03 µM",-2.145%
COc1ccc(CNC2CCN(CCc3ccncc3)CC2)cc1O,Percent Effect,"30 µM, 30.03 µM",21.52%
Fc1ccc(CNC2CCN(CCc3ccncc3)CC2)cc1F,Percent Effect,"30 µM, 30.03 µM",6.927%
Cc1ccc(CNC2CCN(CCc3ccncc3)CC2)cc1C,Percent Effect,"30 µM, 30.03 µM",51.93%
O=C(O)C(F)(F)F.O=C1CCCN1Cc1nnc2n1CCCN(Cc1ccco1)C2,Percent Effect,"30.3 µM, […]",-37.98%
CC(C)(C)CC(=O)NCCn1nc(C2CCNC2)c2cccnc21.Cl (centres undefined),Percent Effect,"30.3 µM, […]",-18.41%
COCc1noc(Cn2c(=O)[nH]c3ccccc32)n1,Percent Effect,"30 µM, 30.03 µM",-41.22%
CCN1CCOCC12CCN(C(=O)Cc1ccccc1)CC2.O=C(O)C(F)(F)F,Percent Effect,"30 µM, 30.03 µM",60.57%
O=C(Cc1ccccc1)N1CCC2(CC1)COCCN2CC1CC1.O=C(O)C(F)(F)F,Percent Effect,"30 µM, 30.03 µM",11.75%
CCN1CCOCC12CCN(C(=O)Cc1cccs1)CC2.O=C(O)C(F)(F)F,Percent Effect,"30.3 µM, […]",-18.12%
CN(C)c1nc(N)nc(CN2CCCC2c2ccsc2)n1 (centres undefined),Percent Effect,"30 µM, 30.03 µM",-20.26%
CNCC(=O)Nc1ccc(-c2cnc(NCCS(C)(=O)=O)nc2)cc1,Percent Effect,"30.3 µM, […]",-12.7%
Cn1cccc1C(=O)N1C[C@H]2CN(Cc3cccc(F)c3)C[C@H]2C1.O=C(O)C(F)(F)F,Percent Effect,"30.3 µM, […]",-14.05%
Cc1cc(NC(=O)N2CCOC(C(N)=O)C2)ccc1Br (centres undefined),Percent Effect,"30 µM, 30.03 µM",-3.776%
COc1ccc(-c2ccc(C3CNCCO3)nc2)cc1.Cl (centres undefined),Percent Effect,"30.3 µM, […]",-17.4%
COc1ccc(C2CN(c3nc(C)cc(C)n3)CCN2C(C)=O)cc1 (centres undefined),Percent Effect,"30.3 µM, […]",9.247%
CN1CC(=O)N(c2ccccc2)CC12CCN(C(=O)c1ccnnc1)C2.O=C(O)C(F)(F)F (centres undefined),Percent Effect,"30.3 µM, […]",-13.49%
COc1cccc(Nc2nc(C3CCNCC3)c3sc(C)c(C)n23)c1.Cl,Percent Effect,"30.3 µM, […]",63.57%
CC1N(c2cnn(C)c2)C(=O)COC12CCN(c1ccccn1)CC2.O=C(O)C(F)(F)F (centres undefined),Percent Effect,"30.3 µM, […]",-14.53%
COc1cccc(-c2noc(C3CCN(Cc4ccccc4C)C3)n2)c1.Cl (centres undefined),Percent Effect,"30.3 µM, […]",-12.24%
COC1CCN(C(=O)Cc2csc(-c3ccccc3)n2)CC1,Percent Effect,"30.3 µM, […]",99.67%
Cc1nc[nH]c1CN1CCN(C(=O)CCC(F)(F)F)[C@H]2CS(=O)(=O)C[C@H]21,Percent Effect,"30 µM, 30.03 µM",50.6%
O=C(C1=CCCC1)N1CCO[C@H]2[C@@H](Oc3ccccn3)CC[C@@H]21.O=C(O)C(F)(F)F,Percent Effect,"30 µM, 30.03 µM",21.55%
O=c1c(CN2CC3CCCN3C[C@@H]2CCO)coc2ccc(Cl)cc12 (some centres undefined),Percent Effect,"30.3 µM, […]",-20.01%
O=C(O)c1cc(/C=C/c2ccc3ccccc3c2)ncn1,Percent Effect,"30 µM, 30.03 µM",17.56%
